ANO1 activ: activates or potentiates the mouse TMEM16A chloride channel | 340,000 tested, 0.3% active | B-score at 10 µM | Q8BHY3 | AID 623877 | HEK293 TMEM16A/YFP-H148Q/I152L, iodide quench fluorescence; stronger effect = lower value;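 active = fluorescence-ratio B-score plate-corrected deviation score at least 3 library SD below zero, with starting fluorescence score within 5 deviations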;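 note: channel opened by trigger with iodide after compound preincubation; score built on the fluorescence ratio of max minus min over baseline; more negative score means more quench and so TMEM16A activation or potentiation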
Target sequence (Q8BHY3 whole entry, looked up): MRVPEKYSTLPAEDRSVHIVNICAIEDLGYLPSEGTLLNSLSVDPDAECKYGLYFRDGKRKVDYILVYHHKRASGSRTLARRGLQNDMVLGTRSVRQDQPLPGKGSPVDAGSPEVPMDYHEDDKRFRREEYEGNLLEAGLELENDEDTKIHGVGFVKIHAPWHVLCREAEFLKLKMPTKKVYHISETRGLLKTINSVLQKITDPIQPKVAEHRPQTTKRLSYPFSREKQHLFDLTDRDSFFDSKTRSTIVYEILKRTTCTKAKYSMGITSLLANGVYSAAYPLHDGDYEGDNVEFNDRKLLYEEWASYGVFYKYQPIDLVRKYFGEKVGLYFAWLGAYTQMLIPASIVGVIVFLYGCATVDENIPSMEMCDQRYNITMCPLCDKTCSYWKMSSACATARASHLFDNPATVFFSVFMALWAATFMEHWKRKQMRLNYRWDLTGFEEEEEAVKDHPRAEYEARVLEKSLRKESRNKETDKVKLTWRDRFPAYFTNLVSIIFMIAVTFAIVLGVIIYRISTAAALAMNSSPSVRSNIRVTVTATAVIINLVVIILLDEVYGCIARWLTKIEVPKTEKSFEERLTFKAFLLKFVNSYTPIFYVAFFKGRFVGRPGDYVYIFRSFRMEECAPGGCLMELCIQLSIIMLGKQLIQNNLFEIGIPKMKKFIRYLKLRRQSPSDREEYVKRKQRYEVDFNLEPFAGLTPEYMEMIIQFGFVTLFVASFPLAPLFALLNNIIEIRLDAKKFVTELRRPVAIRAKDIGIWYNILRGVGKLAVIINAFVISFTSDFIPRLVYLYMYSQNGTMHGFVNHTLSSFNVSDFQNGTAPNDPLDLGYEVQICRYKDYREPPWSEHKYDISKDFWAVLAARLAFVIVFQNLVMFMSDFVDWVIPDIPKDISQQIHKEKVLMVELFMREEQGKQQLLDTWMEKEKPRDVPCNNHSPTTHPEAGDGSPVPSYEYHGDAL
NR3A LBD binder: NR3A (human) ligand-binding domain modulation | NR3A LBD differential scanning fluorimetry, Tm shift; 0% = protein alone, 100% = glycine-bound protein | 340,000 tested, 2.5% active | AID 1259313 | Tm shift relative to glycine control, % at 25 µM;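 active = melting temperature shift of at least 10% of the positive control shift, at one fixed dose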
CRFBP-R2 agonist: agonists of human CRF-binding protein/CRF-R2 receptor complex. activation, % at 13.2 µM. 350,000 tested, 0.46% active. HEK293 CRF-R2/CRF-BP, calcium dye fluorescence (FLIPR); percent of saturating CRF peptide response;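 active = activation of at least 50%, plus an integration ratio under a set limit after plate pattern correction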
ANO1 block: mouse TMEM16A channel inhibition, primary screen. HEK293 TMEM16A/YFP iodide influx fluorescence, ionomycin. AID 588511. Q8BHY3. 310,000 tested, 1.2% active. normalized B-score (activity score, 25-100; higher = stronger inhibition) at 10 µM;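 active = ratio plate-corrected score three or more library SD toward inhibition, starting fluorescence score within five deviations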;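 note: score derived from kinetic fluorescence span divided by baseline fluorescence per well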
CRFR2-BP antag: blocks CRF-induced signaling of the CRF-BP/CRF-R2 complex | inhibition, % at 11.8 µM | 350,000 tested, 0.59% active | HEK293 CRF-R2/CRF-BP, CRF-induced calcium fluorescence;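 active = inhibition of the ligand-induced calcium signal above about 50% at the single tested concentration, limit read from the data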
MPTP block: inhibitors of mitochondrial permeability transition pore; isolated mouse mitochondria, Ca2+ swelling absorbance, 30 min; 360,000 tested, 1.4% active; inhibition, % at 10 µM;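 active = inhibition of 50% or more, scaled per plate between neutral and stimulator controls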
Rh123 counter: Rhodamine 123 counter-screen of mitochondrial pore hits | shares compounds with MPTP block | isolated mitochondria, membrane potential, Rhodamine 123 fluorescence | inhibition, % at 10 µM | 5,000 tested, 78% active; in the data active = inhibition above about 22%
MPTP abs DR: MPTP inhibition, dose response swelling confirmation. shares compounds with MPTP block. IC50, µM. isolated mitochondria swelling, absorbance. AID 651561. 780 tested, 58% active; in the data active = IC50 below about 20 µM
MPTP counter DR: MPTP inhibitor counter-screen activity, dose response | shares compounds with MPTP block | isolated mitochondria counterscreen, fluorescence read-out | IC50, µM | 780 tested, 49% active | AID 651564; in the data active = IC50 below about 80 µM
A number is an active result; – = inactive; · = no result shown. Shown are actives, neighbours in structure and some others; about 5.1% of the full set was active somewhere.

SMILES	ANO1 activ	NR3A LBD binder	CRFBP-R2 agonist	ANO1 block	CRFR2-BP antag	MPTP block	Rh123 counter	others
CCCn1c(=N)n(CCOc2ccc(OC)cc2)c2ccccc21	–	–	–	–	–	54	–	MPTP abs DR=8.8;MPTP counter DR=23
CCCCCCC1CC(CSC(=N)N)OC1=O (stereo unspecified)	–	–	–	–	–	91	–	MPTP abs DR=–;MPTP counter DR=–
O=C(Nc1ccc(F)cc1)Nc1cc(OCC(F)(F)F)cc(OCC(F)(F)F)c1	–	27	–	–	–	97	70
Cc1csc(NC(=O)Nc2ccc(Cl)cc2)n1	–	20.6	–	–	–	73.6	69.2
NC(N)=NCCCC(NC(=O)c1ccccc1)C(=O)Nc1ccc2ccccc2c1 (stereo unspecified)	–	–	–	–	–	81	–	MPTP abs DR=8.7;MPTP counter DR=–
Oc1ccc(C[C@@H]2CNCCN2CCc2cccc3ccccc23)cc1	–	–	–	–	–	84	–	MPTP abs DR=14;MPTP counter DR=–
O=C(C1CCCC1)N1CCCC(Nc2ccccc2)C1 (stereo unspecified)	–	–	–	–	–	–	·
O=C(CS(=O)c1ccc(C(F)(F)F)cc1[N+](=O)[O-])Oc1ccccc1 (stereo unspecified)	–	–	–	–	–	–	·
CCCCOc1ccc(N(CC(=O)NCC2CCCO2)C(=O)CCC(=O)Nc2nccs2)cc1 (stereo unspecified)	–	–	–	–	–	–	·
C/C(Cl)=C\Cn1c(NCCc2ccccc2)nc2c1c(=O)n(C)c(=O)n2C	–	–	–	–	–	53.9	83.4
COc1cc(/C=C(\C#N)c2nc3ccc(C)cc3[nH]2)cc([N+](=O)[O-])c1O	–	–	–	·	–	–	·
O=C(Nc1cccc(NC(=O)c2cccs2)c1)c1ccc(F)cc1	–	–	–	–	–	–	·
O=C(CC1SC(=Nc2ccc(OC(F)F)cc2)N(CCC2=CCCCC2)C1=O)Nc1ccccc1F (stereo unspecified)	–	–	–	–	–	96	72
Cn1cc([N+](=O)[O-])c(C(=O)NC2CCCCCCC2)n1	–	·	·	–	·	–	·
O=C(Nc1cccc(Cl)c1)NC1(C(=O)NCc2cccs2)CCCCC1	–	–	–	–	–	81	74
CC(=O)NCCc1c(C)n(Cc2ccccc2)c2ccccc12	–	–	–	–	–	–	·
CCn1c(SCC(=O)N2CCN(c3ccccc3)CC2)nnc1-c1c[nH]c2ccccc12	–	–	–	–	–	–	·
CSc1ccccc1OC1CCN(Cc2ccccc2)CC1	–	–	–	–	–	54	–	MPTP abs DR=–;MPTP counter DR=63
S=C(NCc1ccc2c(c1)OCO2)NC1CCN(Cc2ccccc2)CC1	–	–	–	–	–	74	–	MPTP abs DR=11;MPTP counter DR=54
O=C(OCc1ccc(Cl)c(Cl)c1)c1cccnc1Cl	–	–	–	–	–	–	·
CCc1ccc(/C=C\C(=O)N2CCc3ccccc3C2)cc1	–	–	–	–	–	61	36
O=c1cc(-c2ccccc2)oc2cc(O)ccc12	–	–	–	·	–	–	·
O=C1NC(=S)S/C1=C\c1cc2ccccc2nc1N1CCCCC1	–	–	–	–	–	73	67
O=C(N/N=C/c1cc([N+](=O)[O-])cc(Br)c1O)C12CC3CCC(CC(C3)C1)C2	–	–	117	100	–	84	28
Cc1ccccc1CN1C(=O)c2ccccc2C1c1nnnn1C(C)C (stereo unspecified)	·	·	·	·	·	–	·
SMILES	ANO1 activ	NR3A LBD binder	CRFBP-R2 agonist	ANO1 block	CRFR2-BP antag	MPTP block	Rh123 counter	others
O=C(/C(=C/c1ccc(Cl)cc1)c1nc2ccccc2[nH]1)c1cccs1	–	–	–	–	–	65.5	75.4
O=C(Nc1ccc(OC(F)(F)F)cc1)N1CCc2nc(NCc3cccc(Oc4ccccc4)c3)ncc2C1	·	·	·	·	·	92	96
S=C(Nc1ccc(Oc2ccccc2)cc1)NC1CCCCCC1	–	11	–	100	–	96	89
O=C(Nc1ccsc1C(=O)O)c1ccccc1Cl	–	–	–	–	–	–	·
O=[N+]([O-])c1ccc(S(=O)(=O)N2CCC3(CC2)OCCN3S(=O)(=O)c2cccs2)cc1	–	–	–	–	–	–	·
O=C1NC(=S)SC1=Cc1ccccc1Cl	–	–	–	·	–	90	91
Fc1ccc(CSc2nnc(-c3ccncc3)o2)cc1	–	–	–	–	–	–	·
CSc1cccc(NC(=S)N2CCC(c3ccccc3)C2)c1 (stereo unspecified)	–	–	–	–	–	–	·
Cc1ccc(C)c(NC(=O)CSc2nc(N)c(NC(=O)c3cccs3)c(=O)[nH]2)c1	–	–	–	·	–	–	·
OCCN1CCN(c2nc(-c3ccccc3)c3cc(Cl)ccc3n2)CC1	–	–	–	–	–	80	–	MPTP abs DR=9.2;MPTP counter DR=–
N=C1/C(=C/c2cccs2)C(=O)N=C2SN=C(SCc3ccccc3)N12	–	–	–	–	102	86	71
COc1cc(CNC2CCCC2)cc(Cl)c1OCc1ccccc1Cl	–	–	–	–	–	82.2	–
O=C(N/N=C1/C(=O)c2cccc3cccc1c23)c1ccc(Cl)cc1	–	–	52	–	–	57	–
CC(=O)C1CCC2C3CC(O)C4=CC(=O)CCC4(C)C3C(=O)CC12C (stereo unspecified)	–	–	–	·	–	–	·
Cc1cc(O)c(C=Nc2ccc(N3CCOCC3)cc2)c(C)c1Cl	–	–	–	–	–	–	·
CCOc1ccccc1NC(=O)COC(=O)c1ccc2ccccc2n1	–	–	–	·	–	–	·
Cc1nn(Cc2ccc(C(=O)N3CCN(C(=O)c4ccco4)CC3)o2)c(C)c1[N+](=O)[O-]	–	–	–	–	–	–	·
CCOC(=O)[C@@H]1[C@H]2COc3ccccc3[C@H]2N2C(=O)N(c3cccc(C)c3)C(=O)[C@]12C	–	–	–	·	–	–	·
O=C(NNc1ccccc1[N+](=O)[O-])Nc1ccc(F)cc1F	–	–	–	–	–	–	·
C=CCNCCCCOc1ccc(Br)cc1C	–	–	–	–	–	71.4	–	MPTP abs DR=8.32;MPTP counter DR=–
Cc1cc(C)c2nc(SCCc3ccccc3)nc(C)c2c1	–	–	–	–	–	71.4	–	MPTP abs DR=–;MPTP counter DR=–
CCOc1ccc(NC(=S)Nc2ccc(C)c([N+](=O)[O-])c2)cc1	–	–	–	–	–	86	90
Cc1cccc(C)c1NC(=O)CN1CCN(C(=O)c2ccc(OCc3cn4ccccc4n3)cc2)CC1	–	–	–	·	–	–	·
O=c1c2cc(Cl)ccc2nc(-c2ccc([N+](=O)[O-])cc2)n1O	–	–	–	–	–	–	·

Bioassay records deposited in PubChem BioAssay by several laboratories.
